Measured values from ChEMBL document CHEMBL4513216, “Probing the Open Global Health Chemical Diversity Library for Multistage-Active Starting Points for Next-Generation Antimalarials” (ACS Infect Dis, 2020).
The campaign covered roughly 65,000 compounds. About 2,100 (3.2%) showed an effect of 50% or more. The median lay at about -52%. The sample holds strong results, similar compounds and a random draw of the others, so the mix is not that of the screen.

test system: Plasmodium falciparum; test: Screen against P. falciparum Asexual Blood Stage (ABS), at 5uM; format: functional, Dd2; settings: tested at 5 uM

Compared with `Cn1cc(N2CCC3(CCN(Cc4cccnc4)C3)C2=O)cn1` (centres undefined), `COc1ncccc1CN1CCC2(CC1)COCCN2C` is lower in INHIBITION: -35.8% for the first, -36% for the second.

Going from `CCCN1CC2(CCN(c3ncc(F)cn3)CC2)CC1C(=O)O` (centres undefined) to `CN(C)C[C@@H]1C[C@@H]2CN(c3ncc(F)cn3)CC[C@@H]2N1C`, the INHIBITION rises from -31.5% to 12.3%.

First: Cc1cc(F)ccc1N1CCC(N2C[C@@H](CN(C)C)[C@@H](CO)C2)CC1
Second: CN(C)C[C@@H]1CN(C2CCN(c3ccccc3Cl)CC2)C[C@@H]1CO
The INHIBITION of the first is higher: 92.6% for the first, 74% for the second.

First: CN(CCO)C[C@@H]1CN(C2CCN(c3ccccc3Cl)CC2)C[C@@H]1CO
Second: CN(C)C[C@@H]1CN(C2CCN(c3ccc(Cl)cc3)CC2)C[C@@H]1CO
The INHIBITION of the first is lower: 79.5% for the first, 88.5% for the second.

Compared with `COCCO[C@H]1COCCN(C2CCN(C)CC2)C1`, `COCCN1CCOCC12CCN(C(=O)c1cccnc1)CC2` is higher in INHIBITION: -110% for the first, -95.8% for the second.

Compared with `Cc1cc(CN2C[C@@H]3CCCO[C@@H]3[C@H](NS(C)(=O)=O)C2)no1`, `CO[C@H]1CN(CC2CCOCC2)[C@@H]2CCCO[C@H]12` is lower in INHIBITION: -28.3% for the first, -48.2% for the second.

Going from `O=C(C1CCCCC1)N1CCO[C@@H]2CNC[C@@H]21` to `O=C([C@H]1C[C@H]2OCC[C@H]2N(Cc2cccnc2)C1)N1CCCCO1`, the INHIBITION falls from -65.1% to -141%.

First: COC[C@]12COC[C@H]1CN(Cc1cccnc1OC)C2
Second: COCCCN1CCCC12CCN(Cc1cccnc1OC)CC2
The INHIBITION of the first is lower: -130% for the first, 8.49% for the second.

Going from `CN(CCO)C[C@@H]1CN(Cc2ccccc2-c2ccccc2)C[C@@H]1CO` to `c1ccc(COC2C[C@@H]3CN(Cc4cccnc4)C[C@@H]3C2)cc1` (some centres undefined), the INHIBITION falls from 87.6% to -9.68%.

First: CC(C)=CCN1C[C@@H]2CC[C@H]1CN(C(=O)Cc1c(C)[nH]c(C)nc1=O)C2
Second: CN(C)C(=O)CN1C[C@H]2CC[C@@H](C1)N(Cc1c(Cl)cncc1Cl)C2
The INHIBITION of the first is higher: -28.2% for the first, -33.6% for the second.

Going from `Fc1ccc(CN2CCO[C@H]3[C@H](Oc4ccccn4)CC[C@@H]32)cc1` to `Fc1ccc(CN2C[C@@H](OCc3ccccn3)[C@H]3COC[C@H]32)cc1`, the INHIBITION falls from -29% to -62.3%.

Going from `O=C(Cc1cccnc1)N1C[C@@H]2CC[C@H]1CN(Cc1ccc(F)cc1)C2` to `Fc1ccc(CN2CCCC(c3cc4ncccc4[nH]3)C2)cc1` (centres undefined), the INHIBITION rises from -13.8% to 82.3%.

Going from `CCOc1ccc(CN2CCCC(c3cc4ncccc4[nH]3)C2)cc1` (centres undefined) to `COc1ccc(F)cc1C(=O)C1CCCN(Cc2ccc(C)s2)C1` (centres undefined), the INHIBITION falls from 85% to 17%.

Going from `c1cc(CO[C@H]2CC[C@H]3[C@H]2OCCN3Cc2nccs2)ccn1` to `CN(C)C(=O)[C@H]1C[C@@H]2CCN(Cc3ccncc3)C[C@H]2O1`, the INHIBITION rises from -84.3% to -59.7%.

Going from `CCc1c(C)sc2ncnc(N3CC[C@@H](N4CCC(O)CC4)[C@H](O)C3)c12` to `CSc1ncc(CN2C[C@@H]3CC[C@H]2CN(C2CCOCC2)C3)cn1`, the INHIBITION falls from 75.5% to -18.2%.

First: Cc1cc(C)c(CNc2cnc3ccccc3n2)c(=O)[nH]1
Second: c1ccc(Sc2ccc3c(c2)OCO3)c(CNC2=NCCN2)c1
The INHIBITION of the first is lower: 12.9% for the first, 83.7% for the second.

First: COc1ccccc1CC(=O)N1CCN(Cc2ccco2)C[C@@H]1C
Second: COc1ccccc1CC(=O)N(CCN1CCOCC1)Cc1ccco1
The INHIBITION of the first is lower: -101% for the first, -29.3% for the second.

Compared with `COc1ccccc1CCN1CCCC(CN(C)Cc2ccc(C)o2)C1` (centres undefined), `Cc1nc(CN2CCCC(NCCc3ccccc3Cl)C2)no1` (centres undefined) is lower in INHIBITION: 87.8% for the first, 82.3% for the second.

Compared with `Cc1nc(CN2CCOCC3(CCN(c4ncccn4)C3)C2)cs1` (centres undefined), `Cc1nc(CN2CCOCC3(CCN(c4ccccn4)C3)C2)cs1` (centres undefined) is higher in INHIBITION: -42.9% for the first, 0.814% for the second.

Going from `Cc1nc(CNCc2c(C(C)C)nn(C)c2N2CCOCC2)cs1` to `Cc1ccc(N2C[C@@H]3CN(Cc4csc(C)n4)CCO[C@@H]3C2)nn1`, the INHIBITION falls from 71.7% to -106%.

Going from `CC(C)NC(=O)N1CCOC2(CNC2)C1` to `CC(C)CN1CCNC(=O)C12CCN(C(=O)c1ccccn1)CC2`, the INHIBITION rises from -131% to -97.5%.

Compared with `Cc1cccc(CN2C[C@H](OCc3csc(C)n3)[C@H]3COC[C@H]32)n1`, `Cc1cccc(CN2C(=O)C[C@@H]3[C@@H]2CCN3Cc2ccsc2)n1` is higher in INHIBITION: -75.9% for the first, -13% for the second.

Going from `Cn1ncc2c(NC3CN4CCC3CC4)nc(-c3ccncc3)nc21` (centres undefined) to `Cn1ncc2c(NC3CCSC3)nc(-c3ccncc3)nc21` (centres undefined), the INHIBITION rises from 0.572% to 83.1%.

First: CCc1cc(CN2C[C@@H]3CC[C@H]2CN(C2Cc4ccccc4C2)C3)on1
Second: O=C(N1CCCC1)N1C[C@@H]2CC[C@H]1CN(Cc1ccncc1)C2
The INHIBITION of the first is higher: 88.2% for the first, -121% for the second.

Going from `Cc1ccsc1CN(CCCN(C)C)Cc1ccccn1` to `COCCn1ccnc1CN(Cc1ccccn1)Cc1sccc1C`, the INHIBITION rises from 77.9% to 92.9%.

Compared with `COCCN1CCO[C@@H]2CN(Cc3ccccn3)C[C@@H]2C1`, `COc1ncccc1CN1C[C@@H]2CN(c3ncccn3)C[C@@H]2C1` is higher in INHIBITION: -86.9% for the first, 5.48% for the second.

First: COc1cc(CN(CCCN(C)C)Cc2ccccn2)cc2c1OCO2
Second: COc1cc(CNC(C)Cn2cccn2)cc2c1OCO2 (centres undefined)
The INHIBITION of the first is higher: 80.6% for the first, -32.2% for the second.

First: COc1cc(CNC(C)Cn2cccn2)cc2c1OCCO2 (centres undefined)
Second: CC(Cn1cccn1)NCCS(=O)(=O)c1ccccc1 (centres undefined)
The INHIBITION of the first is higher: -31% for the first, -87.3% for the second.

Compared with `O=C1CO[C@H]2CN(Cc3ccccc3Br)C[C@@H]2N1`, `Cn1nc(-c2ccccc2)cc1[C@H]1CN2CC[C@H]1C[C@@H]2CNS(C)(=O)=O` is higher in INHIBITION: 7.05% for the first, 15% for the second.

First: Cc1cc(F)ccc1CN1CCC(O)(CN2CCCCC2)C1 (centres undefined)
Second: COc1ccc(F)cc1CN1CCC(O)(CN2CCCCC2)C1 (centres undefined)
The INHIBITION of the first is higher: 78.8% for the first, 70.9% for the second.

First: CN1CCO[C@H]2CN(C(=O)c3ccoc3)C[C@H]21
Second: Fc1cnc(N2CCO[C@H]3CN(CC4CCC4)C[C@H]32)nc1
The INHIBITION of the first is lower: -144% for the first, -80% for the second.

First: O=C1N(CCc2ccccc2)CCCC1(O)CNCc1ccc(F)cc1 (centres undefined)
Second: O=C1N(CCCc2ccccc2)CCCC1(O)CNCC1CCCCC1 (centres undefined)
The INHIBITION of the first is higher: 78.1% for the first, 72.4% for the second.

Going from `O=C(Nc1ccc(F)cc1)N1CCC(CO)(Nc2ccccc2)CC1` to `O=C(Cc1ccccc1)N1CCC2(CCN2Cc2ccc(F)cc2)C1` (centres undefined), the INHIBITION rises from -40.85% to -12.1%.

First: O=C(C1CCN(S(=O)(=O)N2CCCC2)CC1)N1CCC2(CC1)OCCO2
Second: Cn1c(CN2CCCCC2)cc(=O)c(O)c1CN1CCCCC1
The INHIBITION of the first is lower: -133% for the first, 81.8% for the second.

First: CC(C)CN1C[C@@H]2C[C@H](C(=O)NCc3cccnc3)[C@H](C1)O2
Second: O=C(NC1CC1)[C@H]1C[C@H]2OCC[C@H]2N(Cc2cccnc2)C1
The INHIBITION of the first is lower: -83.7% for the first, -76.1% for the second.

Compared with `CCc1ccc(CN(C)c2ccc(-c3nc(COC)no3)cn2)nc1`, `COc1ccccc1OCC(=O)N1CCN(Cc2noc(C)n2)CC1` is lower in INHIBITION: 78.4% for the first, -68.9% for the second.

First: c1cnc(N2CCO[C@H]3CN(CC4CCOCC4)C[C@H]32)nc1
Second: Cc1cccc(CO[C@@H]2C[C@H]3CN(c4ncccn4)CCN3C2)n1
The INHIBITION of the first is lower: -125% for the first, -75.8% for the second.

Compared with `Cc1nnc(NC(=O)CN2CCCC(c3ccn[nH]3)C2)s1` (centres undefined), `O=C(CN1CCCC(c2ccn[nH]2)C1)Nc1nncs1` (centres undefined) is higher in INHIBITION: 85.8% for the first, 89.1% for the second.

First: CC(C)(CNc1ccc(C#N)c(C(F)(F)F)c1)C(N)=O
Second: COCCCNC(=O)c1cn(C(C)(C)C)c2ncccc12
The INHIBITION of the first is higher: -66.3% for the first, -71.7% for the second.

Compared with `Cc1ccc(C2(CN(C)Cc3sccc3C)CCNCC2)nc1`, `CCC(C)(C)n1nnnc1C(c1cccs1)N1CCc2ccccc2C1` (centres undefined) is lower in INHIBITION: 77.4% for the first, 73.9% for the second.

Compared with `COc1ccc(C(=O)NCCCOC(C)c2ccccc2)c(OC)c1` (centres undefined), `CCN(CC)CCNC(=O)c1ccc(-n2ccc3ccccc32)s1` is higher in INHIBITION: 78.9% for the first, 90.5% for the second.

First: O=C(NCCCN1CCCCC1)c1ccc(-n2ccc3ccccc32)s1
Second: c1ccc(Oc2nccc3occc23)c(CN2CCCCC2)c1
The INHIBITION of the first is higher: 79% for the first, 72.9% for the second.

Going from `Cc1nc(CN2CCN3C[C@H](Oc4cncnc4)C[C@H]3C2)cs1` to `Cc1csc(CN2CC[C@H]3C[C@H](c4ccncn4)O[C@@H]3C2)n1`, the INHIBITION falls from -50.1% to -50.8%.

Going from `CN1CCN(Cc2ccccc2Oc2nccc3occc23)CC1` to `CC(C)c1nc(CN2CCN(C(=O)Cc3ccccc3Cl)CC2)no1`, the INHIBITION falls from 77.4% to 10.3%.

Compared with `O=C(c1c[nH]c2ncccc12)N(Cc1ccco1)C1CCCC1`, `O=C(Nc1ccccc1)[C@H]1CN2CC[C@H]1C[C@@H]2Cn1cc(CCO)nn1` is lower in INHIBITION: 87% for the first, -52.4% for the second.

Compared with `Fc1ccc(Sc2ccccc2CNC2=NCCN2)cc1`, `Fc1ccccc1Sc1ccccc1CNC1=NCCN1` is lower in INHIBITION: 80.4% for the first, 77.4% for the second.

Going from `CNCc1cn(C[C@H]2C[C@@H]3CCN2C[C@@H]3C(=O)NC2CCCCC2)nn1` to `CO[C@H]1CCN(S(=O)(=O)N(C)C)[C@@H]2CN(Cc3cccnc3)C[C@H]12`, the INHIBITION rises from -152% to -7.26%.

Compared with `CCN(CC)Cc1ccccc1NC(=O)N(C)Cc1ccccc1O`, `CCC(O)CN1CCN(C(=O)Cc2ccccc2Cl)CC1` (centres undefined) is lower in INHIBITION: 85% for the first, -113% for the second.

First: Cc1c(C)n(CC(O)CN2CCN(CCO)CC2)c2c(Cl)cccc12 (centres undefined)
Second: Cc1c(C)n(CC(O)CN2CCC(C)CC2)c2c(Cl)cccc12 (centres undefined)
The INHIBITION of the first is higher: 88.6% for the first, 83% for the second.

Work on `CCS(=O)(=O)N1CCN(CCOC)c2ncccc2C1` yielded an INHIBITION of -58.7%.
